In assay [1] the test system is Plasmodium falciparum Sir2 (PF13_0152, Sir2A). Description: Plasmodium falciparum Sir2A binding compounds – biochemical, small-molecule microarray, 635 nm fluorescence, primary screen (AID 1098).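 Further: score merges spot fluorescence intensity with its signal-to-noise ratio.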 The settings on record: fluorescence 635 nm, higher = more signal.
Assay [2] can be described thus: probe aDKK1 binding to arrayed compounds – biochemical, biotinylated probe, 635/667 nm fluorescence, primary screen (AID 1099).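 Further: score merges 667nm spot fluorescence with signal to noise across triplicate slides.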 Particulars: small-molecule microarray, higher = more signal.
Assay [3] can be described thus: probe aCHRDL2 binding to arrayed compounds – biochemical, biotinylated probe, 635/667 nm fluorescence, primary screen (AID 1100). Particulars: small-molecule microarray, higher = more signal.
A short description of assay [4]: change in splice reporter luminescence, either direction, cell-based, HEK293, spliceosome inhibition project, primary screen (AID 1101).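 Further: HEK293 cells carrying a splicing-competent luciferase reporter gene; test concentration not given here.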 Particulars: HEK293 splicing luciferase reporter, 24 h, higher = more signal, called active from +8 up or from −8 down.
For assay [5], the target named is Fibroblast growth factor 10 (Homo sapiens) (UniProt O15520). Description: compounds binding fibroblast growth factor 10 – biochemical, small-molecule microarray, 635 nm fluorescence, primary screen (AID 1102). The settings on record: FGF10 binding, fluorescence 635 nm, higher = more signal.
The subject of assay [6] is glycogen synthase kinase-3 (GSK3A per assay name; protocol says GSK3B). Description: compounds binding glycogen synthase kinase-3 – biochemical, small-molecule microarray, 635 nm fluorescence, GSK3A, primary screen (AID 1103). Further: the record names both GSK3A and GSK3B. The settings on record: fluorescence 635 nm, higher = more signal.
The target in assay [7] is Epidermal growth factor receptor (Homo sapiens) (UniProt P00533). Description: compounds binding epidermal growth factor receptor – biochemical, small-molecule microarray, 635 nm fluorescence, primary screen (AID 1104).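 Further: score merges 667 nm emission intensity with spot signal to noise over triplicate slides.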 The settings on record: EGFR binding, higher = more signal.
Assay [8] addresses Follistatin-related protein 3 (Homo sapiens) (UniProt O95633). Description: compounds binding follistatin-related protein 3 – biochemical, small-molecule microarray, 635 nm fluorescence, primary screen (AID 1105).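 Further: score merges emission near 667 nm and signal to noise per printed spot across three slides.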 The settings on record: FSTL3 binding, higher = more signal.
Assay [9] deals with Dickkopf-related protein 1 (Homo sapiens) (UniProt O94907). Description: small molecules binding DKK1 protein – biochemical, small-molecule microarray, 635 nm fluorescence scan, primary screen (AID 1106).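 Further: score merges emission near 667 nm with signal to noise over three replicate slides.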 The settings on record: higher = more signal.
For assay [10], the system named is Inhibin beta A chain (activin A). Description: small molecules binding activin A – biochemical, small-molecule microarray, 635 nm fluorescence scan, primary screen (AID 1107).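 Further: mouse activin A protein probed at 4.33 µg/mL on printed slides; score merges bound-protein fluorescence near 667 nm with spot signal-to-noise.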 Particulars: INHBA, higher = more signal.
Assay [11] relates to Human papillomavirus type 1a protein E7 (residues 44-93). Description: small molecules binding HPV E7 44-93 – biochemical, small-molecule microarray, residues 44-93, 635 nm fluorescence, primary screen (AID 1108).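 Further: E7 fragment applied at 1 µg/mL in TBST for 1 h at 4 C; score combines spot fluorescence with its signal to noise ratio.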 Particulars: fluorescence 635 nm, higher = more signal.
The nature of assay [12]: hepatitis C replication reporter changes, two-sided – Huh7 cells, luciferase reporter, HCV replication inhibitor project, primary screen (AID 1109).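 Further: huh7 hepatoma cells harbouring a luciferase neomycin HCV replicon reporter; luciferase luminescence as measure of HCV replicon replication; test concentration not given here.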 The settings on record: Huh7 HCV replicon luciferase reporter, 48 h; higher = more signal. A general note: A reporter such as luciferase makes a cellular process visible.
For assay [13], the target named is Left-right determination factor 2 (Homo sapiens) (UniProt O00292). Description: small molecules binding LEFTY2 protein – biochemical, small-molecule microarray, 635 nm fluorescence scan, primary screen (AID 1110). The settings on record: higher = more signal.
Assay [14] deals with Calmodulin-1 (Homo sapiens) (UniProt P0DP23). Description: small molecules binding calmodulin-1 with EGTA – biochemical, small-molecule microarray, Cy5-labelled CALM1, profiling panel (AID 1111).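 Further: labelled calmodulin applied in Tris saline Tween buffer holding calcium plus EGTA and DTT.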 Particulars: Cy5-CALM1 binding fluorescence, higher = more signal.
The target is the same in assay [15]. Description: small molecules binding Ca-loaded calmodulin-1 – biochemical, small-molecule microarray, Cy5-labelled CALM1, plus calcium, artefact control for SMM control-protein annotation, profiling panel (AID 1112).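 Further: score merges spot fluorescence with signal to noise from triplicate slides.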 Particulars: Cy5-CALM1 binding fluorescence, higher = more signal.
A short description of assay [16]: probe aWnt5a binding to arrayed compounds – biochemical, biotinylated probe, 635/667 nm fluorescence, primary screen (AID 1113).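 Further: score merges 667 nm fluorescence intensity with signal-to-noise per printed feature.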 The settings on record: small-molecule microarray, higher = more signal.
Assay [17] in a line: probe aShh binding to arrayed compounds – biochemical, biotinylated probe, 635/667 nm fluorescence, primary screen (AID 1114).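 Further: probe is biotin-labelled aShh protein from a stem cell growth factor screen; measures binding of labelled protein to compounds printed on the slide; score merges feature fluorescence at 667 nm with signal-to-noise.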 The settings on record: small-molecule microarray, higher = more signal.
A short description of assay [18]: probe aNog binding to arrayed compounds – biochemical, biotinylated probe, 635/667 nm fluorescence, primary screen (AID 1115).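 Further: probe is biotinylated aNog protein used at 0.15 µg/mL for 1 h at 4 C; z-score combines 667 nm fluorescence of each spot with its signal to noise.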 Particulars: small-molecule microarray, higher = more signal.
Assay [19] concerns the target Torsin-1A-interacting protein 1 (Homo sapiens) (UniProt Q5JTV8). Description: compound microarray binding of lysate hLAP1 – cell lysate, small-molecule microarray, COS7 lysate, 635/667 nm fluorescence, primary screen (AID 1116). Particulars: 635 nm fluorescence, higher = more signal.
Assay [20] has as its target Alpha-bungarotoxin (Bungarus multicinctus) (UniProt P60615). Description: compounds binding labelled alpha-BTX control protein – biochemical, small-molecule microarray, Alexa647 label, 635/667 nm fluorescence, artefact control for SMM control protein annotation, profiling panel (AID 1117). Particulars: alpha-BTX-A647 binding fluorescence, higher = more signal.

Calls of active or inactive are those of the source.

Sequence of Left-right determination factor 2 (Homo sapiens) (O00292 whole entry, looked up): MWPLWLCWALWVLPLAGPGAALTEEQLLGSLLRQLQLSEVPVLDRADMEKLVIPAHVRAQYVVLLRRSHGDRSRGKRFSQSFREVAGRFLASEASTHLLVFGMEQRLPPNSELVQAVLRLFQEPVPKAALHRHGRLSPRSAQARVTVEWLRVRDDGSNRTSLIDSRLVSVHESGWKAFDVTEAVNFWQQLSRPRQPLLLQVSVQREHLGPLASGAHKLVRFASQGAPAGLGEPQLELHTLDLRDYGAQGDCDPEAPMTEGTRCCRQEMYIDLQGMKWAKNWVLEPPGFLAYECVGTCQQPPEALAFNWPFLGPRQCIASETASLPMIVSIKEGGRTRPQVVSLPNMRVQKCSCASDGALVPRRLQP
Sequence of Alpha-bungarotoxin (Bungarus multicinctus) (P60615 whole entry, looked up): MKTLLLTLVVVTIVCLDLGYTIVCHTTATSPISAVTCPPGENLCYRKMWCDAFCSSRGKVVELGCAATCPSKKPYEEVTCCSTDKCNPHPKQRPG
Sequence of Epidermal growth factor receptor (Homo sapiens) (P00533 whole entry, looked up): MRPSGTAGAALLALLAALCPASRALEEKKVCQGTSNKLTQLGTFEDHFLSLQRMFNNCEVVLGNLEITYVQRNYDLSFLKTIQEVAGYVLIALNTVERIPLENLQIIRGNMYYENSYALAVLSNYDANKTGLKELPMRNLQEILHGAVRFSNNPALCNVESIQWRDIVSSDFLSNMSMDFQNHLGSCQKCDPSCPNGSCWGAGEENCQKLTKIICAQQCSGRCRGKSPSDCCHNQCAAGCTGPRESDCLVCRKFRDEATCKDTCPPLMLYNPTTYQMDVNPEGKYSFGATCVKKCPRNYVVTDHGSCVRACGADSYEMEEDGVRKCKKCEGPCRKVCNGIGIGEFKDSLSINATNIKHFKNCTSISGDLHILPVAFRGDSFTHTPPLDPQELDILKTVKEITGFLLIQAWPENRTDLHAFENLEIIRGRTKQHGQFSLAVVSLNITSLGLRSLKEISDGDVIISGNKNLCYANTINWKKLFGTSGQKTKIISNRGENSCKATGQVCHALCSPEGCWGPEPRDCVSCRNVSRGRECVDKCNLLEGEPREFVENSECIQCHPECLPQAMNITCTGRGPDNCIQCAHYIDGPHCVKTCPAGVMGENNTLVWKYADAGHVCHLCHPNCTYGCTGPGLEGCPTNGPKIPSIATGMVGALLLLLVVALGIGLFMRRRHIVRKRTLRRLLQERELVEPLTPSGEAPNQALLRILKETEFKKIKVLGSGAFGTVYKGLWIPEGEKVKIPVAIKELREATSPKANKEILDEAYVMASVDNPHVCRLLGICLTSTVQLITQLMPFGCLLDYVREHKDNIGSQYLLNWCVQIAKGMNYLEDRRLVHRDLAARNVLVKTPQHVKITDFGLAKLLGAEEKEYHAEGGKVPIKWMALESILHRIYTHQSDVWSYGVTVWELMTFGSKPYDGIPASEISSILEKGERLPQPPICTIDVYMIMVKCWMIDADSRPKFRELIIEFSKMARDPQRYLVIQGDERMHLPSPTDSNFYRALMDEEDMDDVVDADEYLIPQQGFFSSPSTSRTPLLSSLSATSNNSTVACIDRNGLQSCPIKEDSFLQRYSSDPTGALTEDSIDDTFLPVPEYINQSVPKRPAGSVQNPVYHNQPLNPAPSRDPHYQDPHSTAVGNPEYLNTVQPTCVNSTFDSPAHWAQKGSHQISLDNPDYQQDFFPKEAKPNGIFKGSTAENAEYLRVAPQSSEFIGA
Sequence of Dickkopf-related protein 1 (Homo sapiens) (O94907 whole entry, looked up): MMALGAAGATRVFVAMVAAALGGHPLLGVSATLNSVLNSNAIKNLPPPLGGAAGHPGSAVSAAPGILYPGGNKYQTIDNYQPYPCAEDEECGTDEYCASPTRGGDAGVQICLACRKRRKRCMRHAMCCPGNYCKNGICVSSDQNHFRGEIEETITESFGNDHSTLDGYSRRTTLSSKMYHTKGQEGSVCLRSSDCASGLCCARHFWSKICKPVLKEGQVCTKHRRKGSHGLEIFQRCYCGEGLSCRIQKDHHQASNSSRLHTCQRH
Sequence of Follistatin-related protein 3 (Homo sapiens) (O95633 whole entry, looked up): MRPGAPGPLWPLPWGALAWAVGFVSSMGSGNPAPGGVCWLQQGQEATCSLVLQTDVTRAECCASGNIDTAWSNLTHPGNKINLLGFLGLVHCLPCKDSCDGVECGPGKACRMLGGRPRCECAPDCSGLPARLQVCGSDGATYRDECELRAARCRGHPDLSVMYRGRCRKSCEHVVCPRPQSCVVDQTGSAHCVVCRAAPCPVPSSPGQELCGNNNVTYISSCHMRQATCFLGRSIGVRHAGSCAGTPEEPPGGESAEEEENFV
Sequence of Fibroblast growth factor 10 (Homo sapiens) (O15520 whole entry, looked up): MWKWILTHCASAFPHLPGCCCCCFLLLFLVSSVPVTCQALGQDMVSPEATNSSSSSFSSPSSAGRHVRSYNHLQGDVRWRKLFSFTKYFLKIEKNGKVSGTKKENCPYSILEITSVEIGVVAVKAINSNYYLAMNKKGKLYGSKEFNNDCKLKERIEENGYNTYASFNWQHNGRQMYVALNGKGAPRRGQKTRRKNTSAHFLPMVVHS
Sequence of Torsin-1A-interacting protein 1 (Homo sapiens) (Q5JTV8 whole entry, looked up): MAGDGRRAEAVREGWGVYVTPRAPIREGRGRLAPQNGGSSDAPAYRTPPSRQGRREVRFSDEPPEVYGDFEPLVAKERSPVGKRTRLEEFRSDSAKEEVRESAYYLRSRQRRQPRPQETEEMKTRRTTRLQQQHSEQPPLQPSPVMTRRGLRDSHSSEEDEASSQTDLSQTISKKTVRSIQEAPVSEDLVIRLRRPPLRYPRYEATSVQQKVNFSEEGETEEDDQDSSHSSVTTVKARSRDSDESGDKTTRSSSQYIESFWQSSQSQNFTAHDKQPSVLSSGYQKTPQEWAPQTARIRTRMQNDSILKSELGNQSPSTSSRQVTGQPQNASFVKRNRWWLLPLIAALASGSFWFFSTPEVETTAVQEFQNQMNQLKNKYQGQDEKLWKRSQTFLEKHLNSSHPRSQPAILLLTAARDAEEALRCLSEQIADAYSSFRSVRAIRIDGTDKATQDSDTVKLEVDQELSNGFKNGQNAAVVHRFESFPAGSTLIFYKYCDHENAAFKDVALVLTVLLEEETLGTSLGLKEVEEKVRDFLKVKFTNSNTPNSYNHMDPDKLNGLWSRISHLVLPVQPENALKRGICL

As to `COC(=O)[C@@]1(Cc2ccc(OC)cc2)[C@H]2c3cc(C(=O)N4CCCC4)n(Cc4c(CO)[nH]cc(C)c4=O)c3C[C@H]2CN1C(=O)c1ccccc1`, the composite z-score in assay [1] was 0.488; in assay [2], 2.01; in [3], 1.13; in assay [5] it was 0.404; in assay [6] it was 0.237; in assay [7], -0.0221. Also, the composite z-score was 0.158 in assay [8]; -0.59 in assay [9]; 1.02 in [10]; -0.78 in assay [11]; -0.181 in [13]; 2.05 in assay [14]. Also, the composite z-score in assay [15] was 0.593; in assay [16] it was 0.0328; in [17] it was -0.156; in assay [18], 0.947; in assay [19], 2.32; in assay [20] it was 0.12. Moreover, the results for the z-score in assay [4] and in assay [12] were -1.14 (inactive) and -1.4, respectively.
With `COc1ccc([Si](C)(C)[C@@H]2[C@@H](CC(=O)N3CCC[C@H]3CO)O[C@]3(C(=O)N(Cc4ccc(N5CCOC5=O)cc4)c4ccccc43)[C@H]2C)cc1`, the composite z-score in [1] is 1.4; in assay [2], -0.3; in assay [3], 0.135; in assay [5], 0.25; in [6] it was 0.946; in [7], -0.0626. Further, the composite z-score came to 0.388 in assay [8]; 0.366 in [9]; 0.0014 in assay [10]; 1.06 in assay [11]; 0.327 in [13]; 1.08 in assay [14]. The composite z-score in assay [15] was 0.461; in [16] it was -0.175; in [17] it was 0.0121; in [18], -0.402; in [19] it was 1.1; in [20], 0.931. Moreover, the z-score in assay [4] is -1.58 (inactive); in assay [12], -1.58.
Turning to `COc1ccc(C(O)C2C=CC3C(=O)N(c4ccccc4)C(=O)C3N2Nc2ccc([N+](=O)[O-])cc2)c2ccccc12` (stereo not given), the composite z-score in assay [1] was found to be 1.2; in assay [2], 0.662; in assay [3], 0.88; in [5] it was 0.981; in [6] it was 1.32; in [7] it was 0.385. For the same compound, the composite z-score was 1 in assay [8]; 0.226 in assay [9]; 0.642 in assay [10]; 1.45 in assay [11]; -0.0163 in [13]; 1.86 in assay [14]. Moreover, the composite z-score was found to be 0.554 in assay [15]; 0.062 in assay [16]; 0.204 in [17]; 1.61 in assay [18]; 1.6 in assay [19]; 2.54 in assay [20]. The z-score in assay [4] was -0.707 (inactive); in assay [12], -0.749.
`COC(=O)c1cccc([C@H]2OC(=CC(=O)OC(C)C)C[C@@H](c3cccc(C(=O)OC)c3)O2)c1`: the composite z-score amounted to 1.26 in assay [1]; 0.515 in [2]; 0.284 in assay [3]; 1.18 in assay [5]; 1.33 in [6]; 0.693 in assay [7]. The composite z-score in [8] was found to be 1.09; in assay [9] it was 0.34; in assay [10], 0.463; in assay [11], 1.43; in assay [13], 0.599; in assay [14] it was 1.36. The composite z-score was 0.144 in assay [15]; 0.4 in [16]; 0.156 in assay [17]; -0.109 in assay [18]; 3.27 in assay [19]; 0.866 in assay [20]. Also, the z-score was 0.599 (inactive) in assay [4] and -2.51 in assay [12].
For `CCOC(=O)C[C@H]1[C@H](OC(=O)Cc2ccc3c(c2)OCO3)[C@@H](NC(=O)Cc2ccc(OC)cc2)c2cc(OCCCO)ccc2N1C(=O)Cc1ccc(OC)cc1`, the composite z-score was 0.132 in assay [1]; -0.0514 in [2]; -0.178 in [3]; 0.205 in assay [5]; 0.157 in assay [6]; -0.141 in assay [7]. Also, the composite z-score in [8] was 0.0597; in assay [9], -0.141; in [10] it was 0.177; in assay [11], 0.221; in [13] it was -0.261; in [14] it was 0.824. In addition, the composite z-score is 0.0314 in assay [15]; -0.147 in assay [16]; -0.14 in assay [17]; 0.118 in [18]; 0.664 in [19]; -0.105 in assay [20]. Moreover, the z-score is -2.07 (inactive) in assay [4] and -1.05 in assay [12].
For the compound `CC(C)NC(=O)[C@@]1(c2ccc([N+](=O)[O-])cc2)CC(=O)N(CC23CC4CC(CC(C4)C2)C3)[C@@H]1c1ccc(CO)cc1`, the composite z-score was determined as 1.4 in assay [1]; 0.998 in [2]; 0.931 in assay [3]; 0.911 in assay [5]; 1.34 in assay [6]; 0.396 in assay [7]. The composite z-score in assay [8] was found to be 1.45; in assay [9], 1.3; in assay [10], 0.64; in assay [11], 0.939; in [13], 1.03; in [14], 1.03. The composite z-score in assay [15] is -0.0022; in assay [16] it was 0.289; in assay [17] it was 0.321; in assay [18], 1.85; in [19], 1.52; in [20] it was 1.37. In addition, the z-score in [4] is -0.279 (inactive); in assay [12] it was -2.7.

The values above are taken from PubChem BioAssay.
